From the supplement of paper PMC3724861
The sample as a whole holds a higher share of hits than the screen did. The true hit rate is not given. Values without a mark were called inactive.

test system: T1, Caupolican (Caup) homeodomain DNA-binding domain; test: PBM E-score (8-mer, recovered from the published 9-mer minima) (E-score (dimensionless, -0.5 to 0.5)); Drosophila protein; higher = stronger relative binding preference, active = 0.31 or more
T1 sequence: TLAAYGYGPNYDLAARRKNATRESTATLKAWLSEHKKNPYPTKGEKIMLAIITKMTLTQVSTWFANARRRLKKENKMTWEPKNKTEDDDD
Procedure: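 Protein binding microarray (PBM): in vitro transcribed/translated Caupolican (Caup) homeodomain DNA-binding domain (residues 214-303) applied at 100 nM to a universal 8-mer PBM array (Agilent AMADID 015681). The 8-mer enrichment score (E-score, range -0.5 to 0.5) was computed, and each 9-mer score is the minimum E-score of its two constituent 8-mers. The E-score is the same for a 9-mer and its reverse complement; 0.31 is the stated binding threshold.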

Sequence	PBM E-score
CTTGTTCC	≥ 0.337 (active)
CCGATAAC	0.0305
AGGATGAA	-0.102
ATGTCGAG	0.274
AATCATGA	0.164
CTTTGCGA	-0.0806
GATGTCAA	0.332 (active)
CGTGTTAA	≥ 0.33 (active)
ATTAACAG	0.146
GTGTTACA	0.381 (active)
AATCTCAG	0.0346
ATCATGTC	≥ 0.42 (active)
ACGTACAA	0.288
ATCCCATC	-0.00982
AACGTACC	0.0531
CCTGTAAG	0.127
ATGTGTTC	0.266
CAACACAA	0.241
ATGTTTCC	0.236
ACACGGAG	0.131
AGGGCAGC	-0.267
ATTTCCTG	0.0432
ACCTACCT	-0.066
ATACATTC	≥ 0.314 (active)
AGTATACT	0.163
AGAAGATC	-0.0662

Sequence	PBM E-score
TACAAACA	≥ 0.368 (active)
AGTTACAA	0.295
CAACAATG	0.323 (active)
AACCGGGA	-0.0571
ACATGCAC	0.393 (active)
CGCCCCTA	-0.159
AGCACATA	0.0614
CTGACAGC	-0.0248
ACGTGTGC	0.0653
AGTACATG	0.45 (active)
AAAAGCAT	0.1
ACAAATCC	0.179
ACATGGTA	0.418 (active)
GAATGTAA	0.223
CACGCAAA	0.0933
CGCTTGGA	-0.0438
GATAGATA	0.08
AGACACAT	0.213
CCATGATA	0.0656
GACATATA	0.305
GTGTCAGA	0.245
ACAACACT	0.326 (active)
CACTGCTA	0.075
AACGATGG	-0.0529
GCCGTATA	0.0675
ATGCCTCA	-0.045

Sequence	PBM E-score
GTGTTCGA	0.236
GACACAAC	0.216
ATAAGTAT	0.0762
GACACATA	0.264
CAATGTCA	0.293
GTTACACA	0.339 (active)
ATGTACCA	0.36 (active)
CAGTGTTA	0.24
ATGTTGAG	0.132
AATAAATA	0.202
CGTGTTTA	0.319 (active)
GCGTAATA	0.076
CGTTTTCC	0.0392
AATGTAAG	0.214
AGTTCTAT	0.0299
GTTTGTAA	0.198
GTTTTTGA	0.084
CTGTAACA	0.289
AGAACAGG	0.139
AGCACTAA	-0.00029
AGGCCGTA	-0.041
GATCTCGC	-0.112
CATGTTCC	0.409 (active)
ATATGTGG	0.182
CTATGTGA	0.137
GGGTCTGA	-0.193

Sequence	PBM E-score
GTAGTATA	0.219
ACGTCAAT	-0.00307
CTACATAA	0.22
CCAGTACC	-0.0496
CCGCATCC	-0.16
ATTTGTTA	0.219
ATAAACAT	0.321 (active)
TACCTTGA	0.0541
AAACATAT	0.325 (active)
ACCTCCGA	-0.0504
GATGCATA	0.0414
CGTACATC	0.263
GATCTAGA	-0.0194
ATCTGTAA	0.15
CGTACAAG	0.37 (active)
AGTGGCCG	-0.226
CGTACACC	0.205
CGTATCAC	0.101
CATGTTGA	0.38 (active)
CCAGTACA	0.3
GATGTAGA	0.208
ACATCAAG	0.227
TGAGTGCA	-0.0812
ACTACACC	0.281
CACGAAAG	0.0338
TGAGGGCA	-0.108

Sequence	PBM E-score
ATGGTGTC	0.142
ATTGTATA	0.259
CCGAGGGC	-0.267
AAATGTCC	0.126
CACGTAAG	0.0839
GACACGTA	0.348 (active)
GATGACAA	0.308
AGAACGCC	-0.114
TAGACGGA	-0.0225
ATCCTGAG	-0.0222
ACAAGTCT	0.296
GACTTCGA	-0.0675
AGTACCAA	0.128
CTGTCATA	0.246
CCCTGCGG	-0.29
CCGTAAAA	-0.0169
GCCCTTCC	-0.169
TAACTATA	0.18
AGTACACC	0.265
CAGCTCAA	-0.125
CGTCATAA	0.081
AGCGAGAC	-0.0966
TCTGTACA	0.281
GCTCCACC	-0.174
AAAACGTG	0.0311
ACTCAGCA	0.0319

Sequence	PBM E-score
ACATTACA	≥ 0.37 (active)
GTGGCGAA	-0.0979
ATGTTATG	0.338 (active)
AAGCATGT	0.356 (active)
AATGGCTC	-0.0437
GATTTGCC	-0.0122
CAAGTACA	0.342 (active)
ACCGGGCC	-0.228
GTAACAGA	0.211
CGATGTCA	0.311 (active)
CTTGTCAC	0.322 (active)
GCTGCCGA	-0.282
AAATGTAA	0.277
ATACTACC	0.0922
TCACACAA	0.193
AACGGGCC	-0.162
TGTAAACA	≥ 0.36 (active)
TCATGTAA	0.427 (active)
GCGAGAGA	-0.0945
AACCCCCG	-0.284
CCAGTGGA	-0.117
AAGTTTGC	0.0221
CGAACCAC	-0.0921
AACAATGT	0.345 (active)
AATGACAA	0.346 (active)
CTTGTACA	0.44 (active)

Sequence	PBM E-score
CGCGTGTA	0.285
GGATAACA	0.238
TTGATCAA	0.115
CATCTTGC	0.0649
ATATATAC	0.181
AACTGTAA	0.197
ATTACAAA	0.259
AGTTGTTA	0.266
AGTGGTGG	-0.0979
CTTGTAGA	0.248
CGTCGACA	0.116
CTTGAACC	0.00592
CAACACGA	0.267
ACAAGTGG	0.205
CTAGCGAG	-0.138
CAACATGG	0.295
ATCAAAAT	0.131
AACCATGC	0.0352
TATAGAAA	0.118
ACAAGGTA	0.335 (active)
ATGAAAAA	0.0536
TACAGAAA	0.17
ACACGGTA	0.327 (active)
ACCACATG	0.212
AGTGAAAC	0.108
AACATCTT	0.246

Sequence	PBM E-score
CATCATGA	0.11
GTGTAACA	0.397 (active)
AGAGTCCC	-0.228
TTGTACAA	≥ 0.44 (active)
CCCCTTCG	-0.25
ACCTCAAA	-0.032
GGCCGTAA	-0.148
AGAACAAA	0.191
CTTGTATA	0.353 (active)
ACCCCTCA	-0.091
ACGTGTAG	0.321 (active)
ATATGCAA	0.123
CTACAACC	0.281
AATGTAGC	0.0881
CTATCAGA	-0.0505
ACTGTATA	0.143
TCCACACA	0.0566
GATGGCGA	-0.0291
TACACGCA	0.29
AATGAACA	0.317 (active)
AATCGGTG	0.0507
ATGTTACA	0.406 (active)
CAGTTAAC	-0.00501
TTACAAAA	0.203
CACTGAAG	-0.0338
CAAGTAAG	0.0621

Sequence	PBM E-score
ATATACAA	≥ 0.355 (active)
CCGATGTA	0.159
GATGCCAA	-0.0306
GTACACGA	0.427 (active)
AATATTGG	0.0704
CCGAGTCG	-0.169
ATGGTATC	0.109
GCCTTGCA	-0.0717
CCCAGGCA	-0.162
TGCGATAA	0.101
CTGATTAA	0.162
GCTAGGCC	-0.238
AAATCACA	0.108
ACCCCTCG	-0.218
AAAACATA	0.284
CACGTGAA	0.00852
CGGGAGCA	-0.149
AGCCGAAT	-0.0412
CCAAGTAG	-0.0584
TCATGGAA	0.0375
